Screening results deposited in PubChem by University of Kansas High Throughput Screening Laboratory.
Compounds with a hit are over-represented: about 3.6% of the library has one in this group of screens.
Pf apPOL inh – Pf-apPOL DNA polymerase inhibition. Recombinant Pf-apPOL, molecular beacon fluorescence, 1.5 h. inhibition, % at 10 µM. 0.25% of 210,000 active. AID 1794808
mHTT CaM bind – mHTT-calmodulin interaction abrogation; AlphaScreen His-mHTT/GST-CaM binding, luminescence; inhibition, % at 15 µM; 3.6% of 190,000 active; AID 1671202
Target sequence (P42858 whole entry, looked up, change not shown): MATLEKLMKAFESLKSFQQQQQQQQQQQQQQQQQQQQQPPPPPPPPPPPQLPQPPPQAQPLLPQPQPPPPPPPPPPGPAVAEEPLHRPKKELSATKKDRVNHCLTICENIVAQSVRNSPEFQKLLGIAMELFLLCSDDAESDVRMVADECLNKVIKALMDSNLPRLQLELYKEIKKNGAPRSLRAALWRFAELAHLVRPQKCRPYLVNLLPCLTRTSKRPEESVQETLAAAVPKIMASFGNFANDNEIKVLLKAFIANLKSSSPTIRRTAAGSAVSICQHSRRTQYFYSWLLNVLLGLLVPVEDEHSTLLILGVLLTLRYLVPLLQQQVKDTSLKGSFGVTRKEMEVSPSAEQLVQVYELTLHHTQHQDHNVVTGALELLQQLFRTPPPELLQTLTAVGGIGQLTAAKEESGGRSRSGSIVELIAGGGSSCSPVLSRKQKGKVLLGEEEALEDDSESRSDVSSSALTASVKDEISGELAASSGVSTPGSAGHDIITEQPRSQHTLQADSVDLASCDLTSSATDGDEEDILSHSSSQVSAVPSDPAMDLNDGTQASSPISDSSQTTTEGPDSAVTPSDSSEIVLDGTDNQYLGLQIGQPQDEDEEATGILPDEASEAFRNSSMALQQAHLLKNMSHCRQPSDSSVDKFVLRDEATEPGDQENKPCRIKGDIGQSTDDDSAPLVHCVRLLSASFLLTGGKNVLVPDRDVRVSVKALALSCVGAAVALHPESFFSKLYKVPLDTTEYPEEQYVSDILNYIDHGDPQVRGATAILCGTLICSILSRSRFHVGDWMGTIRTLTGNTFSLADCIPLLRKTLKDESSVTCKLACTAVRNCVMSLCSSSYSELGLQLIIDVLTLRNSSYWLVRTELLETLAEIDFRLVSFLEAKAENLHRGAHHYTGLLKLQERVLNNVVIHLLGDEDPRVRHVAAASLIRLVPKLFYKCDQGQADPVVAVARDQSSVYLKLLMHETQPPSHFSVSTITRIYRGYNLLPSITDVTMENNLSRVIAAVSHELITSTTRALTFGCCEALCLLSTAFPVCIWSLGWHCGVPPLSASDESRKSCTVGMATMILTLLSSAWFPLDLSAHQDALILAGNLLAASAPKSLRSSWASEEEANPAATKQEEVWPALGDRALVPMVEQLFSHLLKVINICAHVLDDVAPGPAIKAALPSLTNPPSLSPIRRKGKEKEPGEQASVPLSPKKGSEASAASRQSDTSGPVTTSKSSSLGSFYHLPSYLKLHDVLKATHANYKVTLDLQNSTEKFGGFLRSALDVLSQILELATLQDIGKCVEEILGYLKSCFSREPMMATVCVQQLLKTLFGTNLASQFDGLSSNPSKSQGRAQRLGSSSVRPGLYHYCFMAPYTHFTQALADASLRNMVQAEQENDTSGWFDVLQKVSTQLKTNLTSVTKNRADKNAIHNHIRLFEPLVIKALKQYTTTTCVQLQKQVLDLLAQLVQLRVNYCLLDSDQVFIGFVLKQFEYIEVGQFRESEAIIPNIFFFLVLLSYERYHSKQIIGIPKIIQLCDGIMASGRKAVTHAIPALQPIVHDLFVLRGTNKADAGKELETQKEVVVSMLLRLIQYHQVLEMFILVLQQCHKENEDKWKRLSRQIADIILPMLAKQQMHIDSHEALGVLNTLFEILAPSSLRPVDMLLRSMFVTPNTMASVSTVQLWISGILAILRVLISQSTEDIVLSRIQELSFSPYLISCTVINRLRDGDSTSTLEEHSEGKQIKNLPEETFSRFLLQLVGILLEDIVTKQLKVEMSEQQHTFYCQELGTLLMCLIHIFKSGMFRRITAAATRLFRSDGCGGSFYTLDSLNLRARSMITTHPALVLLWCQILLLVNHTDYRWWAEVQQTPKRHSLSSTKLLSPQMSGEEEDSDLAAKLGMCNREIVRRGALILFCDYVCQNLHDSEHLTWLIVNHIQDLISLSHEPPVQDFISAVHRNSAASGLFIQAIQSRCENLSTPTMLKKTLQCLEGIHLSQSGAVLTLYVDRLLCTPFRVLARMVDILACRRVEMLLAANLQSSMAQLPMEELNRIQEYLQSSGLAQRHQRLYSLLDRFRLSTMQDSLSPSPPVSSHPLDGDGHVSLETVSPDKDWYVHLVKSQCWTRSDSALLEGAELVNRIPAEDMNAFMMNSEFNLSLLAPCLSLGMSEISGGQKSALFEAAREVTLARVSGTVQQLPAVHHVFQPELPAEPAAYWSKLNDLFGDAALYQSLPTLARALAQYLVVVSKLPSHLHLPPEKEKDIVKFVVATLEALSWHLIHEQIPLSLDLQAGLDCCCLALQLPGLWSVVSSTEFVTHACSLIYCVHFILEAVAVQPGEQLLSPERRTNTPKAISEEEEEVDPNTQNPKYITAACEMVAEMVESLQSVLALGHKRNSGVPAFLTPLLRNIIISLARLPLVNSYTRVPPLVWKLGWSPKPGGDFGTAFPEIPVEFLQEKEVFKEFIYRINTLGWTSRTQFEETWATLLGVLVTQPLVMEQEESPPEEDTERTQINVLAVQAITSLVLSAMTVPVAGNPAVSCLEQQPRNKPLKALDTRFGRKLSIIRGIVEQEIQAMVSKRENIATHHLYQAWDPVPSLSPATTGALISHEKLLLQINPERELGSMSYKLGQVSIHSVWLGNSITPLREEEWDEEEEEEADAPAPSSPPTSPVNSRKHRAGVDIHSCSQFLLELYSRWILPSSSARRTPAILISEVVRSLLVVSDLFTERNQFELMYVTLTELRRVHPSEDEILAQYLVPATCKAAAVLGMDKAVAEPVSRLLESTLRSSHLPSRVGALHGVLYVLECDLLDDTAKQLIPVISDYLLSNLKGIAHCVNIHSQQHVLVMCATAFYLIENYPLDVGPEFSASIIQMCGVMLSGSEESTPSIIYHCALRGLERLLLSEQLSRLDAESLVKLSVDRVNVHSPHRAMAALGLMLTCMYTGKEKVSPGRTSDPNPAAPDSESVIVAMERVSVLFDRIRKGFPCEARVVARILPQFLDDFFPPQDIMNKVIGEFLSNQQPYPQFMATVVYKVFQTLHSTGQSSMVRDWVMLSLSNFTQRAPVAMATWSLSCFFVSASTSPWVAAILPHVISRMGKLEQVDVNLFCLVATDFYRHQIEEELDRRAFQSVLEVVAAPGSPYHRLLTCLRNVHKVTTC
A number is an active result; - = inactive; . = no result shown; ! = not confirmed by another sample. Cut-off read from the data, not from the text of the source: active = inhibition above about 50%; inactive = the rest.

SMILES | Pf apPOL inh | mHTT CaM bind
COc1ccc2c(c1)CN(c1ccccc1I)CO2 | - | -
COCOCCn1cc(CN2CCS(=O)(=O)N(Cc3ccc(-c4cccc(CO)c4)cc3)C(C(C)C)C2=O)nn1 (stereo not drawn) | - | -
CC(=O)N1c2ccc(S(=O)(=O)NC3CCCCC3)cc2CC1C (stereo not drawn) | - | -
Cc1ccc(C)c(NC(=O)Cc2nc(-c3ccccc3)n[nH]2)c1 | - | -
COc1ccc(NC(=O)CN(c2ccccc2)S(=O)(=O)c2ccccc2[N+](=O)[O-])cc1OC | - | -
O=C(Nc1ccc(Cl)cc1)C1CCN(c2ncnc3c2sc2ncccc23)CC1 | - | -
CCOc1ccc(C(c2c(C)[nH][nH]c2=O)c2c(C)[nH][nH]c2=O)cc1 | - | -
Cc1ccccc1/C=C1\N=C(c2cccc(Cl)c2)OC1=O | - | -
CN1C(=O)C2CCCCN2c2ccc(C(=O)N3CCC(Cc4ccccc4)CC3)cc21 (stereo not drawn) | - | 87
N#Cc1cccc(CN2CCCC(c3nncn3-c3ccccc3)C2)c1 (stereo not drawn) | - | -
Cc1cc(C)cc(NC(=O)CSc2cn(CCNC(=O)c3ccc(F)cc3)c3ccccc23)c1 | - | 78
COc1cc(OC)c(CNc2ccc3cn[nH]c3c2)cc1Br | - | 55
Cc1nc(SCc2ccccc2)[nH]c(=O)c1CC(=O)N1CCN(S(C)(=O)=O)CC1 | - | -
COc1nccnc1NC1CCN(C(=O)c2ccc(C)nc2)CC1 | - | -
CCn1c(=O)c(C(=O)Nc2cc(Cl)ccc2OC)c(O)c2ccccc21 | - | -
O=C(Cc1ccccc1Cl)N1CCC2(C1)C(=O)Nc1ccccc12 (stereo not drawn) | - | -
CC1(C(=O)NCc2ccc(F)cc2)CCCN(C(=O)c2ccc(F)c(F)c2)C1 (stereo not drawn) | - | -
NS(=O)(=O)c1cc(C(=O)N2CCc3ccccc32)c(Cl)cc1Cl | - | 60.0
COc1ccc2[nH]cc(CCN3CC(C(=O)Nc4ccc5c(c4)CCC5)CC3=O)c2c1 (stereo not drawn) | - | 61
COc1ccc(C(=O)Oc2cc(C)[nH]c(=O)c2[N+](=O)[O-])cc1OC | - | 86
COc1cc(C=Nc2cccc3c(=O)[nH][nH]c(=O)c23)c([N+](=O)[O-])cc1OC | - | -
CC1CCCCN1S(=O)(=O)c1ccc(F)c(C(=O)Nc2cccc(Cl)c2Cl)c1 (stereo not drawn) | - | -
CC1(C)CC(=O)C2=C(C1)Nc1ccccc1NC2c1ccccc1 (stereo not drawn) | - | -
CCc1ccccc1-n1ccn(CC(=O)Nc2ccc(OC)c(Cl)c2)c(=O)c1=O | - | -
CC1CCN(c2nn(CC(=O)Nc3ccccc3F)c(=O)c3ccccc23)CC1 | - | -
SMILES | Pf apPOL inh | mHTT CaM bind
O=C(Nc1c2c(nn1-c1ccc(Oc3ccccc3)cc1)CSC2)c1ccco1 | - | 96.0
Cc1cccc(CN2C(=O)CCc3c(C)nc(-c4ccncc4)nc32)c1 | - | -
Cc1ccc(C(=O)N2CCC(n3c(-c4ccco4)nc4cccnc43)C2)cc1F (stereo not drawn) | - | 72
COc1ccc(N2CCN(Cc3cnoc3-c3ccccc3)CC2)cc1 | - | 57.2
CCC(C)(C)C(=O)Nc1ccc(F)cc1 | - | -
O=C(c1cc(F)c(F)cc1Cl)N1CCN(c2ccc([N+](=O)[O-])c(N3CCCCC3)c2)CC1 | - | -
Cc1ccc(CNC(=O)c2ccc(Cl)cc2Cl)cc1 | 64.8 | -
Cc1ccc(C2=C/C(=C\c3cccs3)C(=O)O2)cc1C | - | -
Cc1ccccc1C(=O)N1CCCC(c2ccnc(Nc3cccc(F)c3)n2)C1 (stereo not drawn) | - | 99.5
COc1cc(Br)c(/C=C/c2ccc3cccc(O)c3n2)cc1OC | - | -
O=C1OC(c2cccc(Br)c2)=N/C1=C\c1ccccc1 | - | -
COc1ccc(C2CC(=O)Nc3n[nH]c(-c4ccccc4)c32)cc1 (stereo not drawn) | - | -
CCc1ccc(C2C=C(c3ccc(Br)cc3)Nc3nnnn32)cc1 (stereo not drawn) | - | -
O=[N+]([O-])c1ccc(O)c(/C=C/c2ccc3cccc(O)c3n2)c1 | - | 60
COc1cc(O)c(C(CC(=O)N2CCN(c3ccccc3)CC2)c2ccc3c(c2)OCO3)c(OC)c1 (stereo not drawn) | - | 61.8
CN(C)CCC(c1ccc(Cl)cc1)c1ccccn1 (stereo not drawn) | - | .
COc1ccccc1C1=NN(C(=O)CN2CCCC2)C(c2ccc(C)cc2)C1 (stereo not drawn) | - | -
Cc1ccc2nc(NC(=O)CSc3ccc(-c4ccco4)nn3)sc2c1 | 74.0 | 84.6
CN(C)c1ccc(N=C2C=CC(=O)C=C2)cc1 | . | 95
c1cc(-c2nc3ccccc3[nH]2)nc(-c2nc3ccccc3[nH]2)c1 | - | 78
Cc1ccc(C)c(N2C(=O)C3C(C2=O)N2CCCN2C3c2ccccc2)c1 (stereo not drawn) | - | -
O=[N+]([O-])c1ccc(Nc2nc(-c3ccccn3)cs2)cc1 | - | -
O=C(Nc1ccccc1C(=O)Nc1ccccc1C(=O)O)c1ccccc1 | - | 80
O=C(Nc1ccc(Cl)c(Cl)c1)c1ccc(F)c(S(=O)(=O)NCC2CCCO2)c1 (stereo not drawn) | - | -
CCC(=O)Nc1cccc(-c2noc(C3CCCN(C(=O)c4ccccc4OC)C3)n2)c1 (stereo not drawn) | - | -
SMILES | Pf apPOL inh | mHTT CaM bind
CN(C)S(=O)(=O)c1ccc(C(=O)NC(C)(C)CO)o1 | - | 100
CCCCc1ccc(N=Cc2nc(/C=C/c3cccc([N+](=O)[O-])c3)oc2O)cc1 | - | -
CN1CCN(c2ncncc2N2CCC(C(=O)NCc3ccc(Cl)cc3)CC2)CC1 | - | 98
O=C(c1ccccc1I)N1CCN(c2cccc(Cl)c2)CC1 | - | 77
O=C(O)CN1C(=O)C(=O)c2ccccc21 | - | -
COc1ccccc1C1CC(c2ccc(F)cc2)Nc2nc(N)nn21 (stereo not drawn) | - | 62
O=C1NC(=O)C2C1C1C=Cc3ccccc3N1C2C(=O)c1ccc(F)cc1 (stereo not drawn) | . | 52
Cc1ccc(C(=O)N2CCC(CC(=O)NCc3cccs3)CC2)cc1 | - | -
CCOc1cc(C=C2C(=O)c3ccccc3C2=O)cc(I)c1O | - | 58
CCSc1ccccc1C(=O)Nc1nnc(C2CCCCC2)o1 | - | -
CCCn1c(C(=O)NCC2CCCO2)cc2sc(Br)cc21 (stereo not drawn) | - | 60
O=C(Nc1ccc2c(c1)OCCO2)C1CCN(c2ncnc3c2nc2n3CCCCC2)CC1 | - | -
C=CCc1cc(OC)ccc1OCC(O)CN1CCN(c2ccccc2F)CC1 (stereo not drawn) | - | -
COc1cccc(-c2cn3c(n2)N(C(=O)Cc2cccs2)CCC3)c1 | - | 82.4
COc1cc(CN2CCCCCCC2)cc([N+](=O)[O-])c1O | - | -
COc1ccc(CC(=O)Nc2cc(C)n(-c3cccc(C)c3)n2)cc1 | - | -
CC(=O)NC(=O)c1cc2cc(Cl)ccc2oc1=Nc1cccc(C)c1 | - | -
CC1=NN(c2ccc(Cl)c(C(=O)O)c2)C(=O)/C1=C/c1ccc(Cl)cc1 | - | -
COc1ccc2ncc(C#N)c(N3CCC(C(=O)Nc4ccc(F)c(C)c4)CC3)c2c1 | - | -
